# The panel holds about 79,000 compounds, 15% with a hit somewhere; the sample as a whole holds those more often. Unmarked numbers belong to inactive results. Active and inactive are the calls of the source. Cut-off read from the data, not from the text of the source: active = growth inhibition above about 70%; inactive = the rest.
# Key:
# [1] = NCI Yeast Anticancer Drug Screen. Data for the rad52 strain (AID 147);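 note: 0% = growth of vehicle-treated control cultures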; details: S. cerevisiae rad52 mutant growth inhibition, stronger effect = higher value
# How it was run: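 Vehicle-treated cultures served as the reference for growth inhibition of compound-exposed yeast bearing a DNA repair mutation.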
# [2] = NCI Yeast Anticancer Drug Screen. Data for the rad50EPP+ strain (AID 151);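 note: 0% = growth of vehicle-treated control cultures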; details: S. cerevisiae rad50 mutant strain, stronger effect = higher value
# How it was run: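 In this screen, rad50EPP+ yeast were exposed to compounds. Growth inhibition was scored against vehicle-treated controls.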
# [3] = NCI Yeast Anticancer Drug Screen. Data for the mgt1 strain (AID 153); details: S. cerevisiae mgt1 mutant growth inhibition, stronger effect = higher value
# How it was run: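 mgt1 strain exposed; growth vs vehicle control recorded as inhibition.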
# [4] = NCI Yeast Anticancer Drug Screen. Data for the rad50 strain (AID 155);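 note: 0% = growth of vehicle-only cultures of the same strain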; details: S. cerevisiae rad50 strain growth inhibition, stronger effect = higher value
# How it was run: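 Cells are treated with compound, grown, and their growth is then scored against vehicle-only cultures of the same repair-deficient yeast strain.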
# [5] = NCI Yeast Anticancer Drug Screen. Data for the mec2-1 strain (AID 157); details: S. cerevisiae mec2-1 strain, stronger effect = higher value
# How it was run: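 Vehicle-treated cultures served as reference for growth inhibition of compound-exposed mec2-1 yeast.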
# [6] = NCI Yeast Anticancer Drug Screen. Data for the rad14 strain (AID 159);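 note: 0% = growth of vehicle-treated control cultures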; details: S. cerevisiae rad14 strain growth inhibition, stronger effect = higher value
# How it was run: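 Readout: yeast growth inhibition, referenced to vehicle-only cultures. Strain bears a defined alteration in DNA damage repair.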
# [7] = NCI Yeast Anticancer Drug Screen. Data for the sgs1 mgt1 strain (AID 161);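 note: 0% = growth of cultures given vehicle only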; details: S. cerevisiae sgs1 mgt1 strain, stronger effect = higher value
# How it was run: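 Mutant yeast exposed to compound; growth scored against vehicle-only wells.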
# [8] = NCI Yeast Anticancer Drug Screen. Data for the CLN2oe strain (AID 163);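 note: 0% = growth of vehicle-only control cultures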; details: S. cerevisiae CLN2oe strain, stronger effect = higher value
# How it was run: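 Inhibition relative to vehicle-treated yeast is reported. Cells: strain with genetic alteration in cell-cycle control, grown with compound.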
# [9] = NCI Yeast Anticancer Drug Screen. Data for the cln2 rad14 strain (AID 165);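 note: 0% = growth equal to vehicle treated cultures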; details: S. cerevisiae cln2 rad14 strain, stronger effect = higher value
# How it was run: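 Each compound was tested on cln2 rad14 yeast. Inhibition of growth was calculated against vehicle-exposed controls.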
# [10] = NCI Yeast Anticancer Drug Screen. Data for the bub3 strain (AID 167); details: S. cerevisiae bub3 mutant strain, stronger effect = higher value
# How it was run: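 Part of a panel of yeast mutants defective in DNA damage repair or cell cycle regulation. Each strain is grown with compound, and inhibition is calculated relative to solvent-treated cultures.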
# [11] = NCI Yeast Anticancer Drug Screen. Data for the wt2 strain (AID 169);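 note: 0% = growth of vehicle-treated yeast cultures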; details: S. cerevisiae wt2 strain growth inhibition, stronger effect = higher value
# How it was run: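 Inhibition of yeast growth was determined after compound treatment, normalised to controls receiving only vehicle.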
# [12] = NCI Yeast Anticancer Drug Screen. Data for the mlh1 strain (AID 171);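 note: 0% = growth of vehicle-treated control cultures of the same strain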; details: S. cerevisiae mlh1 strain growth inhibition, stronger effect = higher value
# How it was run: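 Vehicle-normalised growth inhibition of a repair- or checkpoint-altered yeast strain following compound treatment.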
# [13] = NCI Yeast Anticancer Drug Screen. Data for the sgs1 strain (AID 173);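 note: 0% = growth of vehicle-only control cultures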; details: S. cerevisiae sgs1 mutant, stronger effect = higher value
# How it was run: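 Screen format: yeast with repair or checkpoint alterations, compound exposure, growth read relative to vehicle.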
# [14] = NCI Yeast Anticancer Drug Screen. Data for the mlh1 rad18 strain (AID 175); details: S. cerevisiae mlh1 rad18 strain growth inhibition, stronger effect = higher value
# How it was run: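 Vehicle-treated cultures served as the reference for growth inhibition in a yeast strain carrying DNA damage repair alterations exposed to each compound.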
# [15] = NCI Yeast Anticancer Drug Screen. Data for the rad18 strain (AID 177); details: S. cerevisiae rad18 mutant growth inhibition, stronger effect = higher value
# How it was run: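 Test articles were incubated with altered yeast defective in DNA damage repair. Results are given as inhibition of growth versus vehicle.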
# [16] = at 5.0 µM (retest, dose inferred, filed as 0.5)
# [17] = at 50.0 µM (retest, dose inferred, filed as 5.0)
smiles,measurement,setting,value
CC/C(=C(\c1ccccc1)c1ccc(OCCN(C)C)cc1)c1ccccc1,growth inhibition,[1]; at 1.2 µM,15%
same,growth inhibition,[1]; at 3.7 µM,11%
same,growth inhibition,[1]; at 11.0 µM,38%
same,growth inhibition,[1]; at 33.0 µM,98% (active)
same,growth inhibition,[1]; at 100.0 µM,98% (active)
same,growth inhibition,[2]; at 1.2 µM,12%
same,growth inhibition,[2]; at 3.7 µM,2%
same,growth inhibition,[2]; at 11.0 µM,1%
same,growth inhibition,[2]; at 33.0 µM,97% (active)
same,growth inhibition,[2]; at 100.0 µM,97% (active)
same,growth inhibition,[3]; at 1.2 µM,7%
same,growth inhibition,[3]; at 3.7 µM,8%
same,growth inhibition,[3]; at 11.0 µM,94% (active)
same,growth inhibition,[3]; at 33.0 µM,98% (active)
same,growth inhibition,[3]; at 100.0 µM,97% (active)
same,growth inhibition,[4]; at 1.2 µM,9%
same,growth inhibition,[4]; at 3.7 µM,21%
same,growth inhibition,[4]; [16],44%
same,growth inhibition,[4]; at 11.0 µM,64%
same,growth inhibition,[4]; at 33.0 µM,98% (active)
same,growth inhibition,[4]; [17],99% (active)
same,growth inhibition,[4]; at 50.0 µM,90% (active)
same,growth inhibition,[4]; at 100.0 µM,97% (active)
same,growth inhibition,[5]; at 1.2 µM,-9%
same,growth inhibition,[5]; at 3.7 µM,-11%
same,growth inhibition,[5]; [16],46%
same,growth inhibition,[5]; at 11.0 µM,46%
same,growth inhibition,[5]; at 33.0 µM,98% (active)
same,growth inhibition,[5]; [17],99% (active)
same,growth inhibition,[5]; at 50.0 µM,93.4% (active)
same,growth inhibition,[5]; at 100.0 µM,97% (active)
same,growth inhibition,[6]; at 1.2 µM,-26%
same,growth inhibition,[6]; at 3.7 µM,-9%
same,growth inhibition,[6]; at 11.0 µM,89% (active)
same,growth inhibition,[6]; at 33.0 µM,97% (active)
same,growth inhibition,[6]; at 100.0 µM,96% (active)
same,growth inhibition,[7]; [16],-12%
same,growth inhibition,[7]; [17],98% (active)
same,growth inhibition,[7]; at 50.0 µM,92.8% (active)
same,growth inhibition,[8]; at 1.2 µM,4%
same,growth inhibition,[8]; at 3.7 µM,14%
same,growth inhibition,[8]; at 11.0 µM,82% (active)
same,growth inhibition,[8]; at 33.0 µM,98% (active)
same,growth inhibition,[8]; at 100.0 µM,97% (active)
same,growth inhibition,[9]; [16],30%
same,growth inhibition,[9]; [17],99% (active)
same,growth inhibition,[9]; at 50.0 µM,92% (active)
same,growth inhibition,[10]; at 1.2 µM,5%
same,growth inhibition,[10]; at 3.7 µM,10%
same,growth inhibition,[10]; [16],24%
same,growth inhibition,[10]; at 11.0 µM,38%
same,growth inhibition,[10]; at 33.0 µM,98% (active)
same,growth inhibition,[10]; [17],92% (active)
same,growth inhibition,[10]; at 50.0 µM,91.5% (active)
same,growth inhibition,[10]; at 100.0 µM,98% (active)
same,growth inhibition,[11]; at 1.2 µM,-9%
same,growth inhibition,[11]; at 3.7 µM,-15%
same,growth inhibition,[11]; at 11.0 µM,55%
same,growth inhibition,[11]; at 33.0 µM,98% (active)
same,growth inhibition,[11]; at 100.0 µM,97% (active)
same,growth inhibition,[12]; at 1.2 µM,-3%
same,growth inhibition,[12]; at 3.7 µM,0%
same,growth inhibition,[12]; at 11.0 µM,82% (active)
same,growth inhibition,[12]; at 33.0 µM,97% (active)
same,growth inhibition,[12]; at 100.0 µM,97% (active)
same,growth inhibition,[13]; at 1.2 µM,0%
same,growth inhibition,[13]; at 3.7 µM,1%
same,growth inhibition,[13]; at 11.0 µM,84% (active)
same,growth inhibition,[13]; at 33.0 µM,97% (active)
same,growth inhibition,[13]; at 100.0 µM,97% (active)
same,growth inhibition,[14]; [16],46%
same,growth inhibition,[14]; [17],99% (active)
same,growth inhibition,[14]; at 50.0 µM,40.4%
same,growth inhibition,[15]; at 1.2 µM,13%
same,growth inhibition,[15]; at 3.7 µM,12%
same,growth inhibition,[15]; at 11.0 µM,71% (active)
same,growth inhibition,[15]; at 33.0 µM,98% (active)
same,growth inhibition,[15]; at 100.0 µM,98% (active)
COC1=CC(=O)C(C2(OC(C)C)OC(=O)C(Cl)=C2Cl)=CC1=O (stereo unspecified),growth inhibition,[1]; at 1.2 µM,1%
same,growth inhibition,[1]; at 3.7 µM,22%
same,growth inhibition,[1]; at 11.0 µM,99% (active)
same,growth inhibition,[1]; at 33.0 µM,99% (active)
same,growth inhibition,[1]; at 100.0 µM,99% (active)
same,growth inhibition,[2]; at 1.2 µM,8%
same,growth inhibition,[2]; at 3.7 µM,48%
same,growth inhibition,[2]; at 11.0 µM,94% (active)
same,growth inhibition,[2]; at 33.0 µM,99% (active)
same,growth inhibition,[2]; at 100.0 µM,99% (active)
same,growth inhibition,[3]; at 1.2 µM,-3%
same,growth inhibition,[3]; at 3.7 µM,17%
same,growth inhibition,[3]; at 11.0 µM,99% (active)
same,growth inhibition,[3]; at 33.0 µM,99% (active)
same,growth inhibition,[3]; at 100.0 µM,99% (active)
same,growth inhibition,[4]; at 1.2 µM,1%
same,growth inhibition,[4]; at 3.7 µM,33%
same,growth inhibition,[4]; [16],56%
same,growth inhibition,[4]; at 11.0 µM,99% (active)
same,growth inhibition,[4]; at 33.0 µM,99% (active)
same,growth inhibition,[4]; [17],99% (active)
same,growth inhibition,[4]; at 50.0 µM,96.2% (active)
same,growth inhibition,[4]; at 100.0 µM,99% (active)
same,growth inhibition,[5]; at 1.2 µM,8%
same,growth inhibition,[5]; at 3.7 µM,65%
same,growth inhibition,[5]; [16],47%
same,growth inhibition,[5]; at 11.0 µM,100% (active)
same,growth inhibition,[5]; at 33.0 µM,100% (active)
same,growth inhibition,[5]; [17],99% (active)
same,growth inhibition,[5]; at 50.0 µM,86.7% (active)
same,growth inhibition,[5]; at 100.0 µM,99% (active)
same,growth inhibition,[6]; at 1.2 µM,3%
same,growth inhibition,[6]; at 3.7 µM,37%
same,growth inhibition,[6]; at 11.0 µM,99% (active)
same,growth inhibition,[6]; at 33.0 µM,99% (active)
same,growth inhibition,[6]; at 100.0 µM,99% (active)
same,growth inhibition,[7]; [16],53%
same,growth inhibition,[7]; [17],99% (active)
same,growth inhibition,[7]; at 50.0 µM,99.5% (active)
same,growth inhibition,[8]; at 1.2 µM,0%
same,growth inhibition,[8]; at 3.7 µM,87% (active)
same,growth inhibition,[8]; at 11.0 µM,99% (active)
same,growth inhibition,[8]; at 33.0 µM,99% (active)
same,growth inhibition,[8]; at 100.0 µM,99% (active)
same,growth inhibition,[9]; [16],30%
same,growth inhibition,[9]; [17],99% (active)
same,growth inhibition,[9]; at 50.0 µM,63.5%
same,growth inhibition,[10]; at 1.2 µM,0%
same,growth inhibition,[10]; at 3.7 µM,34%
same,growth inhibition,[10]; [16],30%
same,growth inhibition,[10]; at 11.0 µM,99% (active)
same,growth inhibition,[10]; at 33.0 µM,99% (active)
same,growth inhibition,[10]; [17],99% (active)
same,growth inhibition,[10]; at 50.0 µM,59.9%
same,growth inhibition,[10]; at 100.0 µM,99% (active)
same,growth inhibition,[11]; at 1.2 µM,-1%
same,growth inhibition,[11]; at 3.7 µM,10%
same,growth inhibition,[11]; at 11.0 µM,98% (active)
same,growth inhibition,[11]; at 33.0 µM,99% (active)
same,growth inhibition,[11]; at 100.0 µM,99% (active)
same,growth inhibition,[12]; at 1.2 µM,2%
same,growth inhibition,[12]; at 3.7 µM,27%
same,growth inhibition,[12]; at 11.0 µM,99% (active)
same,growth inhibition,[12]; at 33.0 µM,99% (active)
same,growth inhibition,[12]; at 100.0 µM,99% (active)
same,growth inhibition,[13]; at 1.2 µM,2%
same,growth inhibition,[13]; at 3.7 µM,37%
same,growth inhibition,[13]; at 11.0 µM,99% (active)
same,growth inhibition,[13]; at 33.0 µM,99% (active)
same,growth inhibition,[13]; at 100.0 µM,99% (active)
same,growth inhibition,[14]; [16],43%
same,growth inhibition,[14]; [17],99% (active)
same,growth inhibition,[14]; at 50.0 µM,91.8% (active)
same,growth inhibition,[15]; at 1.2 µM,7%
same,growth inhibition,[15]; at 3.7 µM,49%
same,growth inhibition,[15]; at 11.0 µM,99% (active)
same,growth inhibition,[15]; at 33.0 µM,99% (active)
same,growth inhibition,[15]; at 100.0 µM,99% (active)
